Experiment [1] relates to Sodium/Iodide Symporter (NIS), SLC5A5 (gene 6528). The experiment can be described thus: CPHEA_Stoker_NIS_Inhibition_RAIU: CPHEA's Radioactive Iodide Uptake (RAIU) Assay for Sodium/Iodide Symporter (NIS) Inhibition, Stoker and Laws Labs (AID 2283841). Put shortly: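 Iodide uptake read as CPM of intracellular 125I (final 329 pM) after 2 h room-temperature exposure in HEPES-buffered HBSS, pH 7.4. Human NIS-expressing HEK293T cells; six concentrations 0.001–100 uM, 0.5% DMSO, normalised to DMSO wells.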

The nature of experiment [2]: CPHEA_Stoker_NIS_Cytotoxicity: Cytotoxicity Assessment for CPHEA's Radioactive Iodide Uptake (RAIU) Assay for Sodium/Iodide Symporter (NIS) Inhibition, Stoker and Laws Labs (AID 2283897). Summed up:
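CellTiter-Glo ATP luminescence gauged viability in HEK293T cells expressing human NIS after 2 h chemical exposure. Concentrations ran 0.001–100 uM in 0.5% DMSO; DMSO served as baseline for the loss-of-signal fit.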

A short description of experiment [3]: CEETOX_H295R_OHPREG_noMTC: CeeTox H295R High-throughput Steroidogenesis Assay for OH-Pregnenolone (OHPREG), maximum tolerated concentration (MTC) filtered results only (AID 2283912; active means hit-call score of the fitted dose curve at least 0.9, where 1 is the maximum; inactive means score below 0.9). Conditions: actives raise or lower the signal. Put shortly: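 H295R human adrenal cells, forskolin-prestimulated (10 uM, 48 h), then exposed to test chemical in 0.1% DMSO for 48 h. 17alpha-hydroxypregnenolone in medium measured by HPLC-MS/MS after MTBE extraction; bidirectional fit versus DMSO, concentrations not MTC-filtered.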

Experiment [4] in a line: CEETOX_H295R_OHPROG_noMTC: CeeTox H295R High-throughput Steroidogenesis Assay for OH-Progesterone (OHPROG), maximum tolerated concentration (MTC) filtered results only (AID 2283914; active means hit-call score of the fitted dose curve at least 0.9, where 1 is the maximum; inactive means score below 0.9). The conditions noted are these: actives raise or lower the signal. Summed up: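 H295R human adrenal cells prestimulated 48 h with 10 uM forskolin, then exposed 48 h to test chemical (0.1% DMSO final). Medium 17alpha-hydroxyprogesterone extracted with MTBE, quantified by HPLC-MS/MS; bidirectional fit versus DMSO, concentrations not MTC-filtered.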

Experiment [5] is described as follows: CEETOX_H295R_11DCORT_noMTC: CeeTox H295R High-throughput Steroidogenesis Assay for 11-Deoxycortisol (11DCORT), maximum tolerated concentration (MTC) filtered results only (AID 2283911; active means hit-call score of the fitted dose curve at least 0.9, where 1 is the maximum; inactive means score below 0.9). Conditions: actives raise or lower the signal. Summed up:
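Values carry no filtering for maximum tolerated concentration: medium from forskolin-primed (10 uM, 48 h) H295R cells after 48 h chemical exposure (0.1% DMSO) was MTBE-extracted, and 11-deoxycortisol quantified by reverse-phase HPLC-MS/MS. Fitting was bidirectional against DMSO.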

Experiment [6] can be described thus: CEETOX_H295R_ANDR_noMTC: CeeTox H295R High-throughput Steroidogenesis Assay for Androstenedione (ANDR), maximum tolerated concentration (MTC) filtered results only (AID 2283915; active means hit-call score of the fitted dose curve at least 0.9, where 1 is the maximum; inactive means score below 0.9). The conditions noted are these: actives raise or lower the signal. Put shortly:
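H295R cells, passage 10 or below, prestimulated 48 h with 10 uM forskolin, then exposed 48 h to chemical in 0.1% DMSO. Medium androstenedione extracted with MTBE, quantified by HPLC-MS/MS; concentrations not MTC-filtered; bidirectional fit versus DMSO.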

Experiment [7] has as its target Estrogen receptor (Homo sapiens) (UniProt P03372). The experiment can be described thus: ATG_hERa_XSP2: Attagene TRANS-FACTORIAL Multi-Species (XSP2) HepG2 Assay for human Estrogen Receptor (ERa) (AID 2283827). Put shortly: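 HepG2 cells transiently transfected with multiplexed GAL4-UAS reporters driven by chimeric receptor-Gal4 proteins, dosed 24 h with 3 nM 6-alpha-fluorotestosterone and 1.5 nM norgestrel present. Reporter mRNA by RT-PCR and capillary electrophoresis; gain-of-signal fit versus DMSO.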

Experiment [8] deals with frog Estrogen Receptor (ER2), gene 100174814. The experiment can be described thus: ATG_frER2_XSP2: Attagene TRANS-FACTORIAL Multi-Species (XSP2) HepG2 Assay for frog Estrogen Receptor (ER2) (AID 2283828). Put shortly: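 Human liver HepG2, transient MRTU transfection (TRANS format, exogenous NR–Gal4). 24 h cpd exposure. Total RNA → RT → PCR → FAM label → HpaI cut → CE. Positive direction vs DMSO.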

The target of experiment [9] is Nuclear receptor subfamily 1 group I member 2 (Mus musculus) (UniProt O54915). The experiment can be described thus: ATG_mPXR_XSP2: Attagene TRANS-FACTORIAL Multi-Species (XSP1) HepG2 Assay for mouse Pregnane X Receptor (PXR) (AID 2283831). Put shortly: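 Reporter transcripts measured after 24 h dosing by RT-PCR with 6-FAM labelling, HpaI digestion and capillary electrophoresis. Transiently transfected HepG2 with NR-Gal4 chimeras; increase over DMSO baseline scored.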

Experiment [10] concerns the target zebrafish Thyroid Hormone Receptor alpha (TRa), thraa (gene 30670) (UniProt Q98867). The experiment can be described thus: ATG_zfTRa_XSP2: Attagene TRANS-FACTORIAL Multi-Species (XSP1) HepG2 Assay for zebrafish Thyroid Hormone Receptor alpha (TRa) (AID 2283832).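 Further: actives raise zebrafish TRa-Gal4 reporter transcript above DMSO baseline.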 Put shortly:
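Transient transfection of human HepG2 with GAL4-UAS reporter units, then 24 h chemical treatment. RNA isolated, reverse-transcribed, PCR-amplified, FAM-labelled, HpaI-digested and run on capillary electrophoresis. Gain-of-signal relative to DMSO.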

The subject of experiment [11] is zebrafish Peroxisome Proliferator-activated Receptor gamma (PPARg), gene 557037. The experiment can be described thus: ATG_zfPPARg_XSP2: Attagene TRANS-FACTORIAL Multi-Species (XSP2) HepG2 Assay for zebrafish Peroxisome Proliferator-activated Receptor gamma (PPARg) (AID 2283833).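 Further: reporter mRNA from a zebrafish PPARg GAL4 chimera measured by RT-PCR and capillary electrophoresis; actives increase reporter signal over DMSO so AC50 reflects activation.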 Put shortly: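 After 24 h chemical exposure, RNA from transiently transfected HepG2 (chimeric NR-Gal4 TRANS reporters) was reverse-transcribed, PCR-amplified, 6-FAM-labelled, HpaI-cut and sized by capillary electrophoresis. Induction was scored in the positive direction relative to DMSO.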

Experiment [12] concerns turtle Thyroid Hormone Receptor, alpha (TRa), gene 101949057. The experiment can be described thus: ATG_trTRa_XSP2: Attagene TRANS-FACTORIAL Multi-Species (XSP1) HepG2 Assay for turtle Thyroid Hormone Receptor, alpha (TRa) (AID 2283834).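 Further: hits raise reporter mRNA over the DMSO baseline so AC50 marks activators.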 Put shortly: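 Turtle TRa-Gal4 chimera activity in transfected human HepG2 cells: reporter transcripts quantified by RT-PCR, 6-FAM labelling and capillary electrophoresis 24 h post-dosing; positive direction versus DMSO, medium containing 3 nM 6-alpha-fluorotestosterone and 1.5 nM norgestrel.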

Experiment [13] can be described thus: ATG_M_61_XSP2: Attagene TRANS-FACTORIAL Multi-Species (XSP2) HepG2 Assay for M61 Transcription Factor (Internal Marker) (AID 2283835; active means hit-call score of the fitted dose curve at least 0.9, where 1 is the maximum; inactive means score below 0.9;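 further: reporter mRNA of an internal background marker read by RT-PCR and capillary electrophoresis; active means a rise in signal above the DMSO baseline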). Put shortly:
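HepG2 cells transiently transfected with multiple GAL4-UAS reporter units; 3 nM 6-alpha-fluorotestosterone and 1.5 nM norgestrel present to stimulate androgen receptor. After 24 h compound exposure, reporter mRNA measured by RT-PCR and capillary electrophoresis fluorescence, gain-of-signal versus DMSO baseline.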

Experiment [14] deals with zebrafish Thyroid Hormone Receptor beta (TRb), thrb (gene 30607) (UniProt Q9PVE4). The experiment can be described thus: ATG_zfTRb_XSP2: Attagene TRANS-FACTORIAL Multi-Species (XSP1) HepG2 Assay for zebrafish Thyroid Hormone Receptor beta (TRb) (AID 2283836). Put shortly:
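Human liver HepG2, transient MRTU transfection (NR-Gal4 chimeras, GAL4-UAS reporters); 24 h compound exposure; total RNA → oligo(dT) RT → PCR → 6-FAM label → HpaI cut → CE fluorescence. DMSO = negative control/baseline.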

Experiment [15] is described as follows: ATG_XTT_Cytotoxicity_XSP2: Cytotoxicity Assessment in the Attagene TRANS-FACTORIAL Multi-Species (XSP2) HepG2 Assay (AID 2283837). Put shortly:
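HepG2 cells, transiently transfected with multiple reporter constructs, exposed to chemical for 24 h. Cell number assessed with XTT fluorescence read-out; loss of signal fitted relative to DMSO.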

Experiment [16] concerns the target human Thyroid hormone Receptor alpha (TRa), THRA (gene 7067) (UniProt P10827). The experiment can be described thus: ATG_hTRa_XSP2: Attagene TRANS-FACTORIAL Multi-Species (XSP2) HepG2 Assay for human Thyroid hormone Receptor alpha (TRa) (AID 2283838). Summed up: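 HepG2 cells were transiently transfected with GAL4-UAS reporter units for chimeric human TRa-Gal4 and dosed for 24 hours, with 3 nM 6-alpha-fluorotestosterone and 1.5 nM norgestrel present. Reporter mRNA was quantified by RT-PCR, FAM labelling and capillary electrophoresis, with gain of signal fitted versus DMSO.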

The target of experiment [17] is frog Thyroid hormone Receptor alpha (TRa), thra-a (gene 397942) (UniProt P15204). The experiment can be described thus: ATG_frTRa_XSP2: Attagene TRANS-FACTORIAL Multi-Species (XSP2) HepG2 Assay for frog Thyroid hormone Receptor alpha (TRa) (AID 2283839). Put shortly: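 Reporter transcripts were measured by RT-PCR with capillary electrophoresis after 24 h dosing of HepG2 carrying transiently transfected multi-reporter units, including a chimeric frog TRa-GAL4 construct. Activity was taken as increase over DMSO vehicle.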

The target in experiment [18] is human Thyroid hormone Receptor beta (TRb), THRB (gene 7068) (UniProt P10828). The experiment can be described thus: ATG_hTRb_XSP2: Attagene TRANS-FACTORIAL Multi-Species (XSP2) HepG2 Assay for human Thyroid hormone Receptor beta (TRb) (AID 2283840).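 Further: actives raise reporter mRNA so potency reflects agonist-like gain of signal.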 Put shortly:
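Activity of exogenous human TRb–Gal4 fusion measured by reporter mRNA from RT-PCR and capillary electrophoresis, 24 h after dosing transfected HepG2. 6-alpha-fluorotestosterone (3 nM) and norgestrel (1.5 nM) present. Gain-of-signal fit relative to DMSO.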

“And” between values parts separate entries of the source, which are not always exact repeats. Equal values may be shown once. Records with an inconclusive call do not appear. The source made the active and inactive calls. How the source made its calls, unless noted: active means hit-call score of the fitted dose curve at least 0.9, where 1 is the maximum; inconclusive means response in the unintended direction; inactive means score below 0.9.

Nuclear receptor subfamily 1 group I member 2 (Mus musculus), sequence (O54915 whole entry, looked up, the tested form may be a part): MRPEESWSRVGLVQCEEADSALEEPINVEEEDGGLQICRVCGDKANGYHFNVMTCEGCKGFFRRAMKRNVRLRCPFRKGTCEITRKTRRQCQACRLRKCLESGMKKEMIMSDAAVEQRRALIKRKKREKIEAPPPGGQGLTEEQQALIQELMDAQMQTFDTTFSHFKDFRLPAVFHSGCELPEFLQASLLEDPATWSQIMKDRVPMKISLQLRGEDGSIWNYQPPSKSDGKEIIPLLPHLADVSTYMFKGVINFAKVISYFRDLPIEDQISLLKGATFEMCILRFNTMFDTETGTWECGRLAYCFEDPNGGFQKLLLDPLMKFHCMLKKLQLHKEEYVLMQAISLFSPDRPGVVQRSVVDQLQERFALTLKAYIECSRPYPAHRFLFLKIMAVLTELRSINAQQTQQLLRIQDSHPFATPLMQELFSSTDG
zebrafish Thyroid Hormone Receptor alpha (TRa), thraa (gene 30670), sequence (Q98867 whole entry, looked up, the tested form may be a part): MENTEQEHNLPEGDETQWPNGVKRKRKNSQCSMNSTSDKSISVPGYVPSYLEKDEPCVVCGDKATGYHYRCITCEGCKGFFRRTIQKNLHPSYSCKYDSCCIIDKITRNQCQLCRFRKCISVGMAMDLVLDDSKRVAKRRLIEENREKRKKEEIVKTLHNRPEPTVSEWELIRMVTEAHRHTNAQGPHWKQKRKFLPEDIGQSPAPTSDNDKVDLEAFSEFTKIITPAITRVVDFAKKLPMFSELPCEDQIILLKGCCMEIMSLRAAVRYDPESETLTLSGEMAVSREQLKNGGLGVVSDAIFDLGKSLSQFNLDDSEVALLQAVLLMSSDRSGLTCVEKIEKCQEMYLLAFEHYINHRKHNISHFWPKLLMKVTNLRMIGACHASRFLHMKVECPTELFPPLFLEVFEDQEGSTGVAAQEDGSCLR
frog Thyroid hormone Receptor alpha (TRa), thra-a (gene 397942), sequence (P15204 whole entry, looked up, the tested form may be a part): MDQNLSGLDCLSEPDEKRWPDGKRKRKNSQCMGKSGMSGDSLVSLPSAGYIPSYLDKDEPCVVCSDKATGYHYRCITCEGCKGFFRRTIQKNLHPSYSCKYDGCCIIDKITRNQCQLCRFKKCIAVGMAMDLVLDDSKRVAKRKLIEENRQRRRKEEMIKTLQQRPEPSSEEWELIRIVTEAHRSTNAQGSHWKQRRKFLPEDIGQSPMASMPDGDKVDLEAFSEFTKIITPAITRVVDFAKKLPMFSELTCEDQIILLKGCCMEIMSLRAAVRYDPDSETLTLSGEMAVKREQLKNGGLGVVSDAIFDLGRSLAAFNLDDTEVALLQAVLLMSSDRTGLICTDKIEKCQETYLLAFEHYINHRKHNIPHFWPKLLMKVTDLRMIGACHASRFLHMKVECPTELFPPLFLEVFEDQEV
Estrogen receptor (Homo sapiens), sequence (P03372 whole entry, looked up, the tested form may be a part): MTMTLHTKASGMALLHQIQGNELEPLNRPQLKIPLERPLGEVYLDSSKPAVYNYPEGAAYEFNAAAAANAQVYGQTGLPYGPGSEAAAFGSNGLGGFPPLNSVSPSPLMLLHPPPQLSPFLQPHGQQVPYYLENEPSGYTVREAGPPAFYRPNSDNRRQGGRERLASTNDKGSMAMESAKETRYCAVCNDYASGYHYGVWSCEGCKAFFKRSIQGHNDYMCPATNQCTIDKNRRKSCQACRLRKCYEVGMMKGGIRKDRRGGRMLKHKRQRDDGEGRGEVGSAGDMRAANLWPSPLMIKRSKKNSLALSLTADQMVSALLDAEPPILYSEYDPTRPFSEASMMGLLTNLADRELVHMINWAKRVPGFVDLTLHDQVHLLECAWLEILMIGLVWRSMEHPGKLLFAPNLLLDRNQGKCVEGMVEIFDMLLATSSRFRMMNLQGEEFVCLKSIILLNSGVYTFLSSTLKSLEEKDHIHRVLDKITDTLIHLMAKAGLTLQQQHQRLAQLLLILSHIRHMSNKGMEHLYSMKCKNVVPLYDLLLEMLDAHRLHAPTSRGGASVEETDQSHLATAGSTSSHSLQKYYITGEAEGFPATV
zebrafish Thyroid Hormone Receptor beta (TRb), thrb (gene 30607), sequence (Q9PVE4 whole entry, looked up, the tested form may be a part): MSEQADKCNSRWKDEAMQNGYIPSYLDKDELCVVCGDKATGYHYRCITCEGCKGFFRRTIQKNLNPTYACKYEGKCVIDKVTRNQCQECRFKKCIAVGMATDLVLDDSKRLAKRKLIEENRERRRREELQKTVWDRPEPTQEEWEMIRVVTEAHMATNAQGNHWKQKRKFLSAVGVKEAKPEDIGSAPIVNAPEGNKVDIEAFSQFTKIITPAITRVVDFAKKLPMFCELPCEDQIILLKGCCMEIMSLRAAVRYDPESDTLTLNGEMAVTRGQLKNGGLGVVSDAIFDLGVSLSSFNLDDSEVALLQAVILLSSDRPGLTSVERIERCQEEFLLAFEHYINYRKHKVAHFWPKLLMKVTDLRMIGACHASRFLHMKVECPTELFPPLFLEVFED
human Thyroid hormone Receptor beta (TRb), THRB (gene 7068), sequence (P10828 whole entry, looked up, the tested form may be a part): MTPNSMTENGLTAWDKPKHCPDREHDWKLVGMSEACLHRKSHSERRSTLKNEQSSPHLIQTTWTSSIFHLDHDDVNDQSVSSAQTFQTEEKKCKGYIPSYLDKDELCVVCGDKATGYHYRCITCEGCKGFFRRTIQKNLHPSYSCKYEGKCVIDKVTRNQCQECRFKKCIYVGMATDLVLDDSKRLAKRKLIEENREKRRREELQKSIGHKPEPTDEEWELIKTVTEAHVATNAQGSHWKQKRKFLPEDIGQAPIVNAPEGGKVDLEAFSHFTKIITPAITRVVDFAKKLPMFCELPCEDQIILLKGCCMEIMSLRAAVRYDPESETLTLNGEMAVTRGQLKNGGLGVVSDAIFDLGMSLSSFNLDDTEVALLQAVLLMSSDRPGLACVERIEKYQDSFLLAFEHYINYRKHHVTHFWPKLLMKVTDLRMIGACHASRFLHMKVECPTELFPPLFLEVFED
human Thyroid hormone Receptor alpha (TRa), THRA (gene 7067), sequence (P10827 whole entry, looked up, the tested form may be a part): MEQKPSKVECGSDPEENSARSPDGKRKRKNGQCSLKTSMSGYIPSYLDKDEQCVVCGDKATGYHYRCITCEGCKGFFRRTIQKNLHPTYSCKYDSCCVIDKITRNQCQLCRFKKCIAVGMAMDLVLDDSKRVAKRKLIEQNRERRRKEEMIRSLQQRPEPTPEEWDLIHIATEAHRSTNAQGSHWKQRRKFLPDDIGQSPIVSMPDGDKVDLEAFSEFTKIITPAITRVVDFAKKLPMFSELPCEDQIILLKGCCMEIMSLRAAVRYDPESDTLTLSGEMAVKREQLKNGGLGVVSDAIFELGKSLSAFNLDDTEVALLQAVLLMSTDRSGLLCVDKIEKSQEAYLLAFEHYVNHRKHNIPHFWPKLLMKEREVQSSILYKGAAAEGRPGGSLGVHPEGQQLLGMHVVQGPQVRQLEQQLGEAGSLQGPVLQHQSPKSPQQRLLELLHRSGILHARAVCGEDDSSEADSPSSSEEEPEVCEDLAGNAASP

As to `CCCCCCCCCCCCOCCOS(=O)(=O)O`, the AC50 (in general, the concentration giving half of the maximal activity seen) in experiment [1] is 9.92 µM (active). For the same molecule, the result in [2] was inactive.

Consider `O=C(O)C(F)(F)C(F)(F)C(F)(F)C(F)(F)C(F)(F)C(F)(F)C(F)(F)C(F)F`, for which the half-maximal activity concentration (AC50) in experiment [1] is 18.4 µM (active).

On to `CC(=O)OC(C)(C)C`, for which the outcome in experiment [1] and in [2] was inactive.

Turning to `COC(=O)C(C)Oc1ccc(Oc2ncc(C(F)(F)F)cc2Cl)cc1` (configuration not stated), the outcome in [1] and in experiment [2] was inactive. The AC50 in experiment [3] was 14.1 µM (active); in experiment [4], 1.86 µM (active).

`O=S(=O)(O)C(F)(F)C(F)(F)OC(F)(F)C(F)(F)F`: the result in experiment [1] was inactive.

`c1ccc(Cc2ccccc2)cc1`: the result in [1] and in experiment [2] was inactive.

With `CCCCCCCCCCOC(=O)c1ccccc1C(=O)OCCCCCCCC`, the AC50 in experiment [5] is 45.7 µM (active); in experiment [3], 41.3 µM (active); in [4] it was 40.4 µM (active); in experiment [6], 44 µM (active).

`CCCCCC1CCC(=O)O1` (configuration not stated): the result in experiment [1] and in [2] was inactive.

Regarding `[Na+]`, the AC50 in experiment [1] was 5.73 µM (active). Also, in experiment [2], the result was inactive.

For `CCCCCCCCOC(=O)c1ccc(O)cc1`, the AC50 was 21.2 µM (active) and 3.19 µM (active) in [7]; 9.18 µM (active) and 803 nM (active) in [8]; 41.3 µM (active) in experiment [15]. Moreover, the molecule was called inactive in experiment [9], in experiment [10], in experiment [11], in [12], in experiment [13] and in [14]. In addition, the molecule was classed as inactive in experiment [16], in [17] and in experiment [18].
